# Experimental data published in PubChem BioAssay.
# The source made the active and inactive calls.
# Tests used:
# [1] = test system: Plasmodium falciparum Sir2 (PF13_0152, Sir2A); experiment: pfSir2 binders on small-molecule microarrays, primary screen, biochemical, small-molecule microarray, 635 nm fluorescence (AID 1098); details: small-molecule microarray binding, fluorescence 635 nm; higher = more signal;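 note: score merges spot fluorescence intensity with its signal-to-noise ratio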
# [2] = small-molecule microarray binders of probe aDKK1, primary screen, biochemical, biotinylated probe, 635/667 nm fluorescence (AID 1099); details: higher = more signal;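 note: score merges 667nm spot fluorescence with signal to noise across triplicate slides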
# [3] = small-molecule microarray binders of probe aCHRDL2, primary screen, biochemical, biotinylated probe, 635/667 nm fluorescence (AID 1100); details: higher = more signal
# [4] = splicing luciferase reporter signal modulators, primary screen, spliceosome inhibition project, cell-based, HEK293, splice +/- reporter (AID 1101); details: luminescence, 24 h, higher = more signal, called active from +8 up or from −8 down;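 note: HEK293 cells carrying a splicing-competent luciferase reporter gene; test concentration not given here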
# [5] = biological target: Fibroblast growth factor 10 (Homo sapiens) (UniProt O15520); experiment: FGF10 binders on small-molecule microarrays, primary screen, biochemical, small-molecule microarray, 635 nm fluorescence (AID 1102); details: FGF10 binding, fluorescence 635 nm, higher = more signal
# Fibroblast growth factor 10 (Homo sapiens), sequence (O15520 whole entry, looked up): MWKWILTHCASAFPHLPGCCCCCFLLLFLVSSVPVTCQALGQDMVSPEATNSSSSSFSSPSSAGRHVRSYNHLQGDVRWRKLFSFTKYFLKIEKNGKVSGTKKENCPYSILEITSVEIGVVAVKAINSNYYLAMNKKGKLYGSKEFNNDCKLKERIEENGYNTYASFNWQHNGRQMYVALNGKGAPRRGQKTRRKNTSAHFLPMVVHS
# [6] = test system: glycogen synthase kinase-3 (GSK3A per assay name; protocol says GSK3B); experiment: GSK3 binders on small-molecule microarrays, primary screen, biochemical, small-molecule microarray, 635 nm fluorescence, GSK3A (AID 1103); details: small-molecule microarray binding, fluorescence 635 nm; higher = more signal; note: the record names both GSK3A and GSK3B
# [7] = biological target: Epidermal growth factor receptor (Homo sapiens) (UniProt P00533); experiment: EGFR binders on small-molecule microarrays, primary screen, biochemical, small-molecule microarray, 635 nm fluorescence (AID 1104); details: EGFR binding, higher = more signal;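 note: score merges 667 nm emission intensity with spot signal to noise over triplicate slides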
# Epidermal growth factor receptor (Homo sapiens), sequence (P00533 whole entry, looked up): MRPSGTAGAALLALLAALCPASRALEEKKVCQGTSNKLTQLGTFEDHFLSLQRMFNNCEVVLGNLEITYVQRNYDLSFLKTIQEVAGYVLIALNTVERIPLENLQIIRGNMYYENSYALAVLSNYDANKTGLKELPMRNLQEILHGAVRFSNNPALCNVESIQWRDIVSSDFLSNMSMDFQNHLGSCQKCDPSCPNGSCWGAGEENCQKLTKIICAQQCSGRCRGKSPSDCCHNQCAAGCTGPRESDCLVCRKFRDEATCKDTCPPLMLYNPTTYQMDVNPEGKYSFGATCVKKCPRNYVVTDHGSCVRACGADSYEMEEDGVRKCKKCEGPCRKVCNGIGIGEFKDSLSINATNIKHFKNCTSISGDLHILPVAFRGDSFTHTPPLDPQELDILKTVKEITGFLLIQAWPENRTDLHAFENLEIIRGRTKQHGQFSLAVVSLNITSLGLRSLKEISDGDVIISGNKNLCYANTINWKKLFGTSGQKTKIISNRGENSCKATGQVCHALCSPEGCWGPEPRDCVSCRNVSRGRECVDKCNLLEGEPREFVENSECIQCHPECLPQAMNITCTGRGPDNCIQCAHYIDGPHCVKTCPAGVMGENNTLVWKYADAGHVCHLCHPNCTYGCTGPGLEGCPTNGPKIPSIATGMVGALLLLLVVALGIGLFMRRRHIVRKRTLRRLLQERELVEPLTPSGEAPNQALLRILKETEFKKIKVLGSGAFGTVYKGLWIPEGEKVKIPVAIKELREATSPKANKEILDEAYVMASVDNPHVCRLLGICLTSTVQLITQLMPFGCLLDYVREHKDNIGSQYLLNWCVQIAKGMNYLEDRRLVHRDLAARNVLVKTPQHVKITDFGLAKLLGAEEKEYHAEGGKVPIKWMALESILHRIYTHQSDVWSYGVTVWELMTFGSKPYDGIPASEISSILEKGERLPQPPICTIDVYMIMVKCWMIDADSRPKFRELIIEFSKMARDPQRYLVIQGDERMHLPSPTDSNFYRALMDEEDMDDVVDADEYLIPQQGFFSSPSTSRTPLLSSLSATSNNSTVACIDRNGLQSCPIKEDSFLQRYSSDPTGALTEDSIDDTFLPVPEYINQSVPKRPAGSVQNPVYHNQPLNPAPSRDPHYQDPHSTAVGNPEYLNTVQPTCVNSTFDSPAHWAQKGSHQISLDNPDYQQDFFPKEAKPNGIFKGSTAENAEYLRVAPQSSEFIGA
# [8] = biological target: Follistatin-related protein 3 (Homo sapiens) (UniProt O95633); experiment: FSTL3 binders on small-molecule microarrays, primary screen, biochemical, small-molecule microarray, 635 nm fluorescence (AID 1105); details: FSTL3 binding, higher = more signal;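 note: score merges emission near 667 nm and signal to noise per printed spot across three slides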
# Follistatin-related protein 3 (Homo sapiens), sequence (O95633 whole entry, looked up): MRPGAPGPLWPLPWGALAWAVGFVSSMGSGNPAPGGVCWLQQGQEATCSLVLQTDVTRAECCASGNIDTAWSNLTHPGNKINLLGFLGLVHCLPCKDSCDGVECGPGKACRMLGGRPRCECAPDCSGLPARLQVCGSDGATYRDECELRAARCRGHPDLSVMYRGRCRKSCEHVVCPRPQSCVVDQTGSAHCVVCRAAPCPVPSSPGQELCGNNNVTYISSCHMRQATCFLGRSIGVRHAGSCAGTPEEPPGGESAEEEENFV
# [9] = biological target: Dickkopf-related protein 1 (Homo sapiens) (UniProt O94907); experiment: DKK1 binders on small-molecule microarrays, primary screen, biochemical, small-molecule microarray, 635 nm fluorescence scan (AID 1106); details: DKK1 binding, higher = more signal;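 note: score merges emission near 667 nm with signal to noise over three replicate slides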
# Dickkopf-related protein 1 (Homo sapiens), sequence (O94907 whole entry, looked up): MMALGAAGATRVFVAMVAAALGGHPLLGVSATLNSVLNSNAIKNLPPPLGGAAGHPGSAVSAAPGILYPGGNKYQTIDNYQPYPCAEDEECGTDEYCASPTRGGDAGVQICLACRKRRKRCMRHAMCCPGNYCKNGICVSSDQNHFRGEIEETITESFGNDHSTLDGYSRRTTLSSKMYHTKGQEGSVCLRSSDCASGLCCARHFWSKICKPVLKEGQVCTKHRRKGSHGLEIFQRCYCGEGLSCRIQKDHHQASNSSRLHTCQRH
# [10] = test system: Inhibin beta A chain (activin A); experiment: INHBA (activin A) binders on microarrays, primary screen, biochemical, small-molecule microarray, 635 nm fluorescence scan (AID 1107); details: small-molecule microarray binding, higher = more signal;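 note: mouse activin A protein probed at 4.33 µg/mL on printed slides; score merges bound-protein fluorescence near 667 nm with spot signal-to-noise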
# [11] = test system: Human papillomavirus type 1a protein E7 (residues 44-93); experiment: HPV1a E7 fragment binders on microarrays, primary screen, biochemical, small-molecule microarray, residues 44-93, 635 nm fluorescence (AID 1108); details: small-molecule microarray binding, fluorescence 635 nm; higher = more signal;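 note: E7 fragment applied at 1 µg/mL in TBST for 1 h at 4 C; score combines spot fluorescence with its signal to noise ratio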
# [12] = modulators of HCV replicon luciferase signal, primary screen, HCV replication inhibitor project, Huh7 cells, luciferase reporter (AID 1109); details: 48 h, higher = more signal;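 note: huh7 hepatoma cells harbouring a luciferase neomycin HCV replicon reporter; luciferase luminescence as measure of HCV replicon replication; test concentration not given here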
# [13] = biological target: Left-right determination factor 2 (Homo sapiens) (UniProt O00292); experiment: LEFTY2 binders on small-molecule microarrays, primary screen, biochemical, small-molecule microarray, 635 nm fluorescence scan (AID 1110); details: LEFTY2 binding, higher = more signal
# Left-right determination factor 2 (Homo sapiens), sequence (O00292 whole entry, looked up): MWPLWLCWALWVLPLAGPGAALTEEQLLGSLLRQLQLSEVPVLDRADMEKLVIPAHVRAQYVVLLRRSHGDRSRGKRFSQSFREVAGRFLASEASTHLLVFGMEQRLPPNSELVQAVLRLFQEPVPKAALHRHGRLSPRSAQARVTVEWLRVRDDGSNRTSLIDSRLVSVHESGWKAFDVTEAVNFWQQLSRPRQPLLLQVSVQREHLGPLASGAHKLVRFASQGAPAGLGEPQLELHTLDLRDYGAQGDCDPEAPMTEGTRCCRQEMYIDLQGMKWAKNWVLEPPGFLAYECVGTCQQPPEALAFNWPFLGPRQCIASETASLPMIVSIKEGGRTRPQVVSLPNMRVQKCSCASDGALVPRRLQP
# [14] = biological target: Calmodulin-1 (Homo sapiens) (UniProt P0DP23); experiment: CALM1 binders on microarrays, EGTA buffer, profiling panel, biochemical, small-molecule microarray, Cy5-labelled CALM1 (AID 1111); details: Cy5-CALM1 binding fluorescence, higher = more signal;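 note: labelled calmodulin applied in Tris saline Tween buffer holding calcium plus EGTA and DTT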
# [15] = biological target: Calmodulin-1 (Homo sapiens) (UniProt P0DP23); experiment: calcium-bound CALM1 binders on microarrays, profiling panel, artefact control for SMM control-protein annotation, biochemical, small-molecule microarray, Cy5-labelled CALM1, plus calcium (AID 1112); details: Cy5-CALM1 binding fluorescence, higher = more signal;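 note: score merges spot fluorescence with signal to noise from triplicate slides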
# [16] = small-molecule microarray binders of probe aWnt5a, primary screen, biochemical, biotinylated probe, 635/667 nm fluorescence (AID 1113); details: higher = more signal;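 note: score merges 667 nm fluorescence intensity with signal-to-noise per printed feature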
# [17] = small-molecule microarray binders of probe aShh, primary screen, biochemical, biotinylated probe, 635/667 nm fluorescence (AID 1114); details: higher = more signal;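 note: probe is biotin-labelled aShh protein from a stem cell growth factor screen; measures binding of labelled protein to compounds printed on the slide; score merges feature fluorescence at 667 nm with signal-to-noise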
# [18] = small-molecule microarray binders of probe aNog, primary screen, biochemical, biotinylated probe, 635/667 nm fluorescence (AID 1115); details: higher = more signal;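 note: probe is biotinylated aNog protein used at 0.15 µg/mL for 1 h at 4 C; z-score combines 667 nm fluorescence of each spot with its signal to noise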
# [19] = biological target: Torsin-1A-interacting protein 1 (Homo sapiens) (UniProt Q5JTV8); experiment: LAP1 binders from COS7 cell lysate, primary screen, small-molecule microarray, 635/667 nm fluorescence (AID 1116); details: COS7-hLAP1 lysate binding, 635 nm fluorescence, higher = more signal
# Torsin-1A-interacting protein 1 (Homo sapiens), sequence (Q5JTV8 whole entry, looked up): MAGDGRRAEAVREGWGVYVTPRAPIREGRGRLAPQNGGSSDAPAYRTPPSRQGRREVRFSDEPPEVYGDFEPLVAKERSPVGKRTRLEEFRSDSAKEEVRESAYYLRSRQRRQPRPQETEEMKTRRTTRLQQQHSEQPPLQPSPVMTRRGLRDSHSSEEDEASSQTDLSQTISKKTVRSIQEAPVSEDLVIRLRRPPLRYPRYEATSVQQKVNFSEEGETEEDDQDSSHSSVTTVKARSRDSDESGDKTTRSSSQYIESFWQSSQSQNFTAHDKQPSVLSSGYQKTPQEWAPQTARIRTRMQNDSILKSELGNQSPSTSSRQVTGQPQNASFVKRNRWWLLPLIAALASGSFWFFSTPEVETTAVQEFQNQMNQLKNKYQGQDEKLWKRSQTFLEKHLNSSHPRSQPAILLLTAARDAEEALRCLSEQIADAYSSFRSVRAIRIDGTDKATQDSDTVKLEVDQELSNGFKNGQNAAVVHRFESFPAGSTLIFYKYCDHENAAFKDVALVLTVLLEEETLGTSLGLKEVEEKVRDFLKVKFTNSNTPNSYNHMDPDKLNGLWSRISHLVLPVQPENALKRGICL
# [20] = biological target: Alpha-bungarotoxin (Bungarus multicinctus) (UniProt P60615); experiment: alpha-bungarotoxin binders on microarray, profiling panel, artefact control for SMM control protein annotation, biochemical, small-molecule microarray, Alexa647 label, 635/667 nm fluorescence (AID 1117); details: alpha-BTX-A647 binding fluorescence, higher = more signal
# Alpha-bungarotoxin (Bungarus multicinctus), sequence (P60615 whole entry, looked up): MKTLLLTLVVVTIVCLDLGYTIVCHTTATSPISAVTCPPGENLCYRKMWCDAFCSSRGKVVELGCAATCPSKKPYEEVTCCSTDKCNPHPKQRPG
SMILES,composite z-score [1],composite z-score [2],composite z-score [3],z-score [4],composite z-score [5],composite z-score [6],composite z-score [7],composite z-score [8],composite z-score [9],composite z-score [10],composite z-score [11],z-score [12],composite z-score [13],composite z-score [14],composite z-score [15],composite z-score [16],composite z-score [17],composite z-score [18],composite z-score [19],composite z-score [20]
COCCOC(=O)N1C(=O)[C@@]2(c3cc(C#CCCO)ccc31)[C@H](c1ccccc1OCCO)N1[C@H](c3ccccc3)[C@H](c3ccccc3)OC(=O)[C@H]1[C@@H]2C(=O)NC[C@H](O)c1ccccc1,1.34,0.704,0.416,-0.428 (inactive),1.16,1.22,0.2,1.35,0.74,0.274,0.722,-1.53,0.449,1.11,0.678,-0.0512,0.275,0.482,1.38,1.89
NC(=O)N1C(=O)C2C(C1=O)C1C=C(c3ccc(CO)cc3)C2C(C2CC2)N1Cc1cc2c(cc1Br)OCO2 (stereo not given),0.105,0.176,0.691,-0.87 (inactive),0.151,0.314,-0.505,-0.0544,-0.196,1.34,0.0207,-1.03,-0.254,0.438,0.163,-0.124,-0.0146,-0.0689,1.11,0.55
C=CCNC(=O)[C@H]1[C@@H]2C(=O)O[C@@H](c3ccccc3)[C@@H](c3ccccc3)N2[C@@H](c2ccc(OCCO)cc2)[C@]12C(=O)Nc1ccc(C#CCCO)cc12,1.36,0.299,0.797,-1.26 (inactive),0.241,-0.145,-0.105,0.359,-0.059,0.629,0.699,-0.735,-0.0631,0.0076,0.295,-0.175,-0.0769,0.332,1.42,1.9
COc1ccc(C#Cc2ccc3c(c2)[C@]2(C(=O)N3)[C@H](c3ccc(O)cc3)N3[C@H](c4ccccc4)[C@H](c4ccccc4)OC(=O)[C@H]3[C@@H]2C(=O)N2CCN(c3ncccn3)CC2)cc1,0.595,0.762,0.657,-0.835 (inactive),0.388,0.424,0.0077,0.219,-0.0775,0.0381,0.778,-1.15,-0.0042,1.95,0.707,0.0236,0.842,0.353,1.28,1.75
CCCC[C@@H](O)C1=C(C)C[C@H]2C(=O)N(C)C(=O)[C@H]2[C@H]1CO,1.42,-0.372,-0.493,-0.72 (inactive),0.755,0.349,0.269,0.229,0.3,-0.301,0.276,0.739,0.322,-0.409,-0.471,-0.0944,0.0141,0.185,0.0605,0.548
